Compound activity: PubChem, National Center for Advancing Translational Sciences (NCATS)
In the library only some 19% were active in any assay of this set; here they are far more common.
SARS PLP yeast: SARS-CoV PLP inhibition in yeast; S. cerevisiae expressing SARS-CoV PLpro, growth rescue; actives 0.19% (n = 330,000); Potency, µM (doses to about 32.9 µM), without a hit: at the top dose activity, positive = growth rescue, usual class: activators; calls by dose curve; also: potency is read from the fitted curve at half-maximal effect; 0% is about no effect; nearly all actives have a fitted effect of over 55% in size
Pf growth 96h: inhibits malaria parasite growth, 96 h; P. falciparum luciferase reporter growth, 96 h; Potency, µM (series often up to 28.7 µM), without a hit: at the top dose activity change, negative = inhibition, hits mostly inhibitors; actives 6.9% (n = 320,000); also: potency is read from the fitted curve at half-maximal effect; % is scaled to controls: 0 for no effect and ±100 for the full control effect
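Parasite growth measured via integrated firefly luciferase reporter in P. falciparum. Infected erythrocytes at 2% hematocrit, 0.05% parasitemia final were treated 96 hours at 37 C under 5% CO2, and luminescence was read.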
Shiga toxin inh: inhibitors of Shiga toxin in Vero cells | inhibition, % at 38.7 µM | actives 9.2% (n = 290,000) | Vero cells, Shiga toxin protein synthesis inhibition reporter; in the data active = inhibition mostly above about 28%, no sharp cut-off; inactive = mostly below about 43%; also: 0% is about no effect
AMA1 RON2 block: disrupts binding of P. falciparum AMA1 to RON2. AlphaScreen AMA1-biotinylated RON2 peptide binding. Potency, µM (highest dose often 58.2 µM), inactives show top-dose activity change, negative = inhibition, actives largely listed as inhibitors. actives 0.2% (n = 360,000);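 also: potency is read from the fitted curve at half-maximal effect; 0% = vehicle wells and -100% = peptide control; nearly all actives have a fitted effect of over 45% in size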
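AMA1 (3D7) with his tag at 25 nM final met compounds first, then biotinylated RON2 peptide at 25 nM; detection used donor plus acceptor beads, 10 µg/mL apiece, read by AlphaScreen after 30 min at room temperature.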
Cycloheximide cs: affects cycloheximide protein synthesis inhibition readout, counter-screen. cell reporter, cycloheximide protein synthesis inhibition counterscreen. max response, %. actives 12% (n = 300,000). AID 2314; in the data active = max response mostly above about 13%, no sharp cut-off; inactive = mostly below about 14%; also: read at 38.3 µM for the half of the compounds with a filed dose; 0% is about no effect
Pf growth 48h: P. falciparum growth inhibition at 48 hours (one generation) | P. falciparum luciferase growth in erythrocytes, 48 h | Potency, µM (doses to about 28.7 µM), for inactives: at the top dose activity change, negative = inhibition, hits mostly inhibitors | actives 5.9% (n = 310,000); also: potency is read from the fitted curve at half-maximal effect; % is scaled to controls: 0 for no effect and ±100 for the full control effect
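First compound was added to culture medium, then infected red cells at 0.1% parasitemia and 2% hematocrit (final). After incubation at 37 C under 5% CO2, luciferase detection reagent was dispensed and light output recorded.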
Active calls of the source: *; u = inconclusive; x = not tested or not shown; + = active, no number; [ ] = another dose, or the depositor's remark. Unless noted, calls follow the shape of the dose curve; as a rule, active = well fitted curve in the direction sought with a large enough effect; inconclusive = small, poorly fitted or top-dose-only effect, or another doubt; inactive = no such curve, though single readings can be large; an effect the other way counts as inactive or inconclusive.

SMILES	SARS PLP yeast	Pf growth 96h	Shiga toxin inh	AMA1 RON2 block	Cycloheximide cs	Pf growth 48h
Cc1cccc(NC(=S)NC(=O)/C=C/c2ccco2)n1	6%[6.58 µM]	-13%	121*	-5%	48*	x
COc1ccc(NC(=O)CN(C)C(=O)c2oc3c(ccc4ccccc43)c2C)cc1	-4%	0.19µM*	x	-5%	x	0.19µM*
Cc1cc(C(=O)Nc2nnc(C3CCCCC3)s2)cs1	-2%	0%	63	-7%	38*	109%
COC(=O)[C@]12CCCCC=C1N(CCC1=CCCCC1)C(=O)[C@H](CC(=O)N1CCCCC1)C2	x	x	x	-6%	x	x
COC(=O)c1cn(NC(=O)/C=C/c2ccc(OC)c(OC)c2)c(=O)c2ccccc12	u	26%	-7	12%	-6	-13%
Cn1c(N)c(C(=O)COC(=O)c2ccccc2C(F)(F)F)c(=O)n(C)c1=O	10%	x	x	0%	x	x
CCOc1ccc(NS(=O)(=O)c2cc(NC(=O)c3ccc(C)cc3)ccc2Cl)cc1	-23%	u	-14	8%	17*	u
CC(C)NC(=O)c1nc2ccccc2s1	-2%	2%	30*	-10%	24*	48%
COc1cc(C(=O)Oc2ccccc2/C=N/NC(=O)c2ccc(Cl)cc2Cl)cc(OC)c1OC	-3%	u	26*	-13%	23*	6.6µM*
CCOc1ccc(N(C)S(=O)(=O)c2ccc(C)c(C(=O)NCCc3ccc(OC)cc3)c2)cc1	0%	u	x	1%	x	u
O=C1C(Cc2ccccc2)S/C(=N/N=C/c2ccco2)N1c1ccccc1 (stereo not drawn)	1%	0.26µM*	-7	-4%	6	8%
CCN(CC(=O)N1CCCCCC1)S(=O)(=O)c1ccc(C)cc1	-4%	7.4µM*	-2	-2%	-4	-15%
COc1cccc(C(=O)C2CCCN(C(=O)CCC3=NNC(=O)CC3)C2)c1 (stereo not drawn)	-1%	21%	46*	0%	16*	24%
Fc1ccc(-c2nc3ccc(Cl)cn3c2Cc2cccc(F)c2)cc1	x	x	x	-2%	x	x
COc1cccc(Nc2c(F)c(F)c(F)c(F)c2C(=O)O)c1	5%	13µM*	-6	-5%	-1	-7%
COCCCNC(=O)c1cccn2c(=O)c3cc4ccccc4cc3nc12	-6%	55%	84*	2%	69*	69%
Cc1cn(CC(=O)NCCN2CCOCC2)c(=O)[nH]c1=O	x	x	x	-3%	x	x
[O-]/C(=C(\C(=S)Nc1ccc(Cl)cc1)[n+]1ccccc1)c1ccc(OC(F)F)cc1	2%	-5%	12	58%	11	10µM*
Cc1nnc(SC(C)C(=O)Nc2ccc3c(c2)OCCO3)s1 (stereo not drawn)	-6%	10µM*	-7	-2%	8	8%
COc1ccc(/C=C/C(=O)NCc2ccccn2)cc1OC	-1%	-3%	-6	63%	12	u
CC1CCc2c(C(=O)NCc3cccnc3)csc2C1 (stereo not drawn)	-20%	31%	-7	6%	6	28%
CC(C)NCC(O)COc1ccc(CC(N)=O)cc1 (stereo not drawn)	-2%	-1%	-2	-16%	-4	-4%
COc1ccc(NC(=O)C2C3CC/C=C\CCC32)cc1 (stereo not drawn)	0%	48%	57*	-8%	24*	26%
CC(=O)N[C@@H](CCC(=O)O)C(=O)O	x	-19%	x	x	x	3%
COc1ccc(-c2nnc(SC(C)C(=O)Nc3ccc4c(c3)OCCO4)o2)cc1 (stereo not drawn)	-3%	12µM*	+	37%	35*	63%
SMILES	SARS PLP yeast	Pf growth 96h	Shiga toxin inh	AMA1 RON2 block	Cycloheximide cs	Pf growth 48h
CC1(C)CC(=O)c2cc(N=C/C(C(=O)c3ccccc3)=C(\O)c3ccccc3)c(=O)oc2C1	-1%	34%	185*	53%	43*	8%
COc1ccccc1NC(=O)Nc1ccnn1C1CCN(C(=O)c2ccccn2)CC1	6%	-9%	-2	21%	1	-23%
CCNC(=O)C1CCCN(C(=O)c2ccc(C(F)(F)F)cc2)CC1 (stereo not drawn)	x	x	x	-6%	x	x
C/C(=N\NC(=O)Cc1ccc(Cl)cc1)c1ccccc1O	-3%	-89%	-8	70%	2	u
S=c1[nH]c2ccccc2o1	0%	3%	83*	11%	13*	16%
COc1ccc(-c2cc3nc4n(c(=O)c3s2)CCC4)cc1	-1%	u	91*	1%	33*	36%
CSc1ccccc1C(=O)N(C)Cc1ccccc1	-1%	83%	-10	-14%	-1	7%
COc1ccc(CCNC(=O)C(=O)NCC2CCCO2)cc1 (stereo not drawn)	6%	4.1µM*	11	0%	5	19%
O=C(Nc1ccc(Oc2ccc(C(=O)O)c(C(=O)O)c2)cc1)c1cccs1	0%	2.1µM*	-15	-6%	1	7%
O=C(N/N=C/c1ccc(Cl)cc1)c1ccc2nc[nH]c2c1	x	x	x	7%	x	x
CN1CCN(S(=O)(=O)c2ccc(N3CCN(c4ccccc4Cl)CC3)nc2)CC1	0%	u	x	-3%	x	u
O=C(CN1C(=O)NC2(CCCC2)C1=O)N1CCN(S(=O)(=O)c2ccccc2[N+](=O)[O-])CC1	x	5%	x	0%	x	-16%
CCN1CCN(c2ccc(S(=O)(=O)N3CCCCC3)cc2NC(=O)c2cccc(OC(F)F)c2)CC1	-7%	10µM*	x	3%	x	u
O=C(NNc1ccccc1C(F)(F)F)c1sccc1Br	-1%	1%	-4	-1%	-1	-10%
COc1cc(OC)c(C(=O)N/N=C/c2ccoc2)cc1OC	5%	-33%	22	5%	0	3%
NC(=O)C[n+]1cccc(C(=O)Nc2ccccc2)c1	0%	u	-10	2%	-4	0%
COc1ccccc1Oc1nc2c(c(=O)n(Cc3ccccc3F)c(=O)n2C)n1C	-5%	15µM*	-9	4%	-2	-25%
COc1ccc(Br)cc1/C=N/N1CCN(Cc2ccccc2Cl)CC1	0%	17%	x	8.9µM*	-2	0%
O=C(Nc1cccc(N2CCCC2)c1)c1cccs1	-12%	-5%	72*	-7%	27*	u
COc1ccc(NC(=O)c2c(-c3ccccc3Cl)noc2C)c(OC)c1	-2%	0%	17	2%	-3	2.6µM*
O=C(/C=C/c1ccc(Cl)cc1)NC1CCS(=O)(=O)C1 (stereo not drawn)	1%	u	12	-8%	-2	u
COc1ccccc1NC(=O)N(C)C[C@@H]1OCc2cnnn2CCCC(=O)N([C@@H](C)CO)C[C@H]1C	x	x	x	-1%	x	x
Nc1ccc(-c2cc(-c3cccc(N)c3)nc(-c3ccccc3)n2)cc1	-4%	2.1µM*	-17	20%	-5	13µM*
